An excerpt weighted towards active compounds, which were near 4.6% of everything screened.
USP10 block = inhibitors of human USP10 deubiquitinase; AID 1645856; purified USP10, Ub-rhodamine fluorescence, 60 min; inhibition, % at 20 µM; 47,000 tested, 1.1% active; Q14694
USP7 inh = human USP7 deubiquitinase inhibition; Q93009; purified USP7, Ub-rhodamine cleavage fluorescence; AID 1645854; inhibition, % at 20 µM; 47,000 tested, 0.3% active
USP8 block = human USP8 deubiquitinase inhibition | AID 1645853 | 47,000 tested, 4.2% active | purified USP8, Ub-rhodamine cleavage fluorescence, 30 min | inhibition, % at 20 µM
Target sequence (P40818 whole entry, looked up): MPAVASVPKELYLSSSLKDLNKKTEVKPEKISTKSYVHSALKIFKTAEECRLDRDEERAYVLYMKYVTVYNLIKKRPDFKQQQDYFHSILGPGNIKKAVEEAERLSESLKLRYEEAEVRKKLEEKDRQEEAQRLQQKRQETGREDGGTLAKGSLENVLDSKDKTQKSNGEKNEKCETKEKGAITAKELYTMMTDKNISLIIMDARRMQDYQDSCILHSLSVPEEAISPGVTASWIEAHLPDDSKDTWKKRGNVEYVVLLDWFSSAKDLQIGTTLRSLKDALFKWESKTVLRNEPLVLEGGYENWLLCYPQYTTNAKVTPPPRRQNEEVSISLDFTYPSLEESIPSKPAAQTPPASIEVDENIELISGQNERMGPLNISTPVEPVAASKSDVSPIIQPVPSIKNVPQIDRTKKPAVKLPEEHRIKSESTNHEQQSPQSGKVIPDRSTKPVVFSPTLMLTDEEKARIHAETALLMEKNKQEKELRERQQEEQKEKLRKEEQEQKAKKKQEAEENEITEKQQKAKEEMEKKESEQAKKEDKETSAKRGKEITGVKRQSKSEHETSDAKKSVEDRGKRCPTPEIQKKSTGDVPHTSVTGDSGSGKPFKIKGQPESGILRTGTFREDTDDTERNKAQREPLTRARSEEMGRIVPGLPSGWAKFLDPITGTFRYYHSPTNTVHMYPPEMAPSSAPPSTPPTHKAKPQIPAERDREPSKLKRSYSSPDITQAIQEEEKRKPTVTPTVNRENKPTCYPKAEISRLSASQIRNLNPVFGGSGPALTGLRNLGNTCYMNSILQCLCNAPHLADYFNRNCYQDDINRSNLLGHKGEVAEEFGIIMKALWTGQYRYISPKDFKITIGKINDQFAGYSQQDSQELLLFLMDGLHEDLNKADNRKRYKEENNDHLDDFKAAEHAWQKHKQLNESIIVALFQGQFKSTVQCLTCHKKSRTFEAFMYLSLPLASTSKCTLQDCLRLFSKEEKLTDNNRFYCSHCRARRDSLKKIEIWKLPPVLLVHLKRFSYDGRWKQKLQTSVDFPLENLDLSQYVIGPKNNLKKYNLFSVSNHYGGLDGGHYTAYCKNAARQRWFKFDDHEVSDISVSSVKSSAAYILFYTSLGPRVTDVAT
UCHL1 inh = human UCHL1 deubiquitinase inhibition; P09936; inhibition, % at 20 µM; 47,000 tested, 0.2% active; AID 1645859; purified UCHL1, Ub-rhodamine cleavage fluorescence
* = called active by the depositor; / = no result shown. Rule as the data show it: active = inhibition above about 30%; inactive = the rest.

SMILES	USP10 block	USP7 inh	USP8 block	UCHL1 inh
COc1ccc(C(=O)Nc2cc(OC)c(NC(=O)CN3CCOCC3)cc2OC)cc1	-5	-6	58*	1
Cc1cccc(-c2nc(C(N)=O)c3[nH]c(=O)n(-c4ccccc4)c3n2)c1	-3	0	75*	-7
O=C(Cc1ccc(Cl)cc1)N1C[C@@H]2CN(C(=O)c3cscn3)C[C@@H]2C1	0	1	2	-1
O=C(NC1CC1)c1nc(-c2cn(-c3ccc(F)cc3)nn2)no1	1	0	3	-2
O=C(/C=C/c1ccc(Br)cc1)N1CCc2ccccc2C1	3	6	28	0
Cc1sc2ccn(C)c(=O)c2c1C(=O)NC1CCCC1	13	-9	94*	1
COCCCNC(=O)c1ccc(Cn2c(=O)c3ccccc3n(CC(=O)Nc3ccc4c(c3)OCCO4)c2=O)cc1	29	7	32*	4
COc1cccc(NC(=O)c2c(O)c3ccccc3n(CC(C)C)c2=O)c1	3	2	85*	-1
Cc1c(Cl)cccc1NC(=O)CSc1nc2cn(C)nc2c(=O)n1CC1CC1	-4	-11	43*	1
CCOc1cc2c(cc1OCC)C(c1ccc(Cl)cc1)N(c1ccc(C(=O)O)cc1)C(=O)C2 (configuration not stated)	7	0	23	1
Cc1ccc(C(=O)N2CCC3(CC2)CC2(CO3)Nc3ccccc3-n3cccc32)cn1 (configuration not stated)	0	-24	67*	3
Cc1nn(C)cc1C(=O)N1CCC2(CC1)CC1(CO2)Nc2ccccc2-n2cccc21 (configuration not stated)	-2	0	57*	0
CCN(CC)c1ccc(NC(=O)c2cc(=O)[nH]c3ccccc23)cc1	-2	3	17	-1
O=c1cc(-c2cncc(-c3cc4ccccc4o3)c2)nc(-c2ccccc2)[nH]1	1	4	4	-1
O=C(Cn1c(COc2ccccc2)nc2ccccc21)Nc1cc(Cl)cc(Cl)c1	16	21	73*	8
COc1cccc(C(=O)Nc2nc(-c3ccc4c(c3)NC(=O)C(C)O4)c(C)s2)c1 (configuration not stated)	1	-6	-8	2
COc1cc(OC)cc(-c2noc(Cn3c(=O)[nH]c4cc5c(cc4c3=O)OCO5)n2)c1	3	6	82*	2
COc1ccc2[nH]c3c(c2c1)CCN1C(=O)CN(Cc2ccco2)C(=O)[C@]31C	-4	-14	2	0
CCc1ccc(OCCn2c(CCNC(=O)C3CCCCC3)nc3ccccc32)cc1	28	13	69*	3
O=C(COc1ccccc1-c1nnc(-c2ccccc2)o1)NCCc1ccco1	19	15	86*	24
Cc1noc(C)c1CNc1ccc(Cl)cc1	6	-11	39*	2
Cc1ccc(OCCCn2c(CNC(=O)c3ccco3)nc3ccccc32)cc1	-2	-1	41*	5
Cc1ccccc1C(=O)N1CCCC(c2[nH]ncc2S(C)(=O)=O)C1 (configuration not stated)	1	2	0	-2
CC(C)(C)c1cc2nc3c(c(=O)n2[nH]1)CN(Cc1ccnc(N2CCSCC2)n1)CC3	-5	-1	-222	-4
O=C(c1cccnc1)N1C[C@H](c2ccc(F)cc2)[C@H]2CN(CC3CC3)CC[C@H]21	-2	-7	-4	0
SMILES	USP10 block	USP7 inh	USP8 block	UCHL1 inh
CN(Cc1ccccc1)C(=O)Cn1c(=O)[nH]c2c(-c3ccccc3)c[nH]c2c1=O	-8	1	46*	-9
O=C(Nc1cccc(S(=O)(=O)N2CCCC2)c1)c1ccc(N2CCOCC2)c([N+](=O)[O-])c1	4	8	0	9
c1ccc2c(c1)CCN(c1nc3cc4c(cc3s1)OCO4)C2	5	3	33*	1
Cc1cccc(OCC(=O)Nc2ccc3c(c2)NC(=O)C(C)O3)c1 (configuration not stated)	16	9	35*	7
O=C1OC(C(=O)Nc2nc3c(ccc4ccccc43)s2)Cc2ccccc21 (configuration not stated)	1	0	29	0
COc1ccc(NC(=O)Cn2c(=O)n(CCC(=O)NCc3ccccc3)c(=O)c3sccc32)cc1Cl	49*	20	19	4
O=C(CCc1nc2ccccc2c(=O)[nH]1)Nc1ccc(Cl)cc1F	-6	-21	15	0
N#Cc1ccc(OCC(=O)NC(Cc2ccccc2)c2nc3ccccc3[nH]2)cc1 (configuration not stated)	-2	6	36*	3
Cc1cccc(C)c1OCC(=O)NCC(c1ccco1)N1CCOCC1 (configuration not stated)	-5	-14	-4	-1
CCOC(=O)c1ccc(-n2nc(C)c3c(C)cc(=O)oc32)cc1	-8	-33	-56	-1
CCN(CC)S(=O)(=O)c1ccc2oc(N3CCOCC3)nc2c1	1	0	68*	-2

Bioassay records from PubChem BioAssay.
